PubChem BioAssay
Activity calls are given as the source filed them. Unless noted, no rule for the calls is given here.

Tests used:
[1] = tested on: Wnt5a (protein binding on small-molecule microarray); test: Wnt5a binders on small-molecule microarray, primary screen, biophysical, 635/667 nm fluorescence (AID 1142); settings: 635 nm fluorescence, higher = more signal;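 also: fluorescence read at 667 nm with signal to noise per printed feature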
[2] = cell viability in Huh7 cells, primary screen, cytotoxicity control for HCV replication inhibitor project, CellTiter-Glo luminescence, basal, 48 h (AID 1143); settings: Huh7 HCV replicon, higher = more signal, called active from +8 up or from −8 down;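 also: Huh7 hepatoma cells carrying a hepatitis C replication reporter with no stimulus; test concentration not given here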
[3] = P. aeruginosa biofilm formation inhibitors, primary screen, PAO1 strain, BacTiter-Glo luminescence, LB-PBS (AID 1144); settings: 12 h, higher = more signal
[4] = CREB reporter modulators without forskolin, primary screen, cell-based, PC12, CRE-LacZ reporter, unstimulated (AID 1145); settings: no forskolin, luminescence, 4.5 h, higher = more signal, called active from +8 up or from −8 down
[5] = CREB reporter modulators under forskolin, primary screen, cell-based, PC12, CRE-LacZ reporter, forskolin-stimulated (AID 1146); settings: luminescence, 4.5 h, higher = more signal, called active from +8 up or from −8 down;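 also: PC12 cells with 6xCRE LacZ reporter stimulated by forskolin 10 µM; beta-galactosidase reporter signal reflecting CREB driven transcription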
[6] = target: Streptavidin (Streptomyces avidinii) (UniProt P22629); test: streptavidin binders on small-molecule microarray, primary screen, artefact control for SMM compound annotation, biophysical, 635/667 nm fluorescence (AID 1147); settings: streptavidin binding, higher = more signal;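 also: signal reflects streptavidin binding to arrayed compounds as a control protein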
[7] = small-molecule binders of probe aInhba, primary screen, biochemical, small-molecule microarray, 635/667 nm fluorescence (AID 1148); settings: higher = more signal;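 also: score merges 667nm spot fluorescence with signal-to-noise for antibody binding to printed compounds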
Torsin-1A (Homo sapiens) [8] = target: Torsin-1A (Homo sapiens) (UniProt O14656); test: torsin A binders from cell lysate, primary screen, small-molecule microarray, wild-type, 635/667 nm (AID 1149); settings: COS7 hTOR1A-WT lysate, 635 nm fluorescence, higher = more signal
Torsin-1A (Homo sapiens) [9] = target: Torsin-1A (Homo sapiens) (UniProt O14656); test: small-molecule binders of mutant TOR1A in lysate, primary screen, cell lysate, small-molecule microarray, COS7 lysate, 635/667 nm fluorescence (AID 1150); settings: COS7 hTOR1A mutant lysate, 635 nm fluorescence, higher = more signal;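 also: score pools 667 nm emission and signal to noise measuring lysate protein binding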
[10] = tested on: Sonic hedgehog protein (Shh); test: small-molecule binders of Shh protein, primary screen, biochemical, small-molecule microarray, 635/667 nm fluorescence (AID 1151); settings: small-molecule microarray binding, 635 nm fluorescence; higher = more signal;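 also: Shh protein binding to compounds spotted on small-molecule microarray slides; score combines spot fluorescence intensity with signal-to-noise across triplicate slides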
[11] = E. coli DRC41 culture turbidity changes, primary screen, E. coli filamentation inducer project, strain DRC41, OD650, 48 h (AID 1152);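 also: E. coli MC1000 strain DRC41 lacking acrAB efflux pump and sulA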; settings: E. coli DRC41 (acrAB sulA), higher = more signal, called active from +8 up or from −8 down
[12] = small-molecule binders of probe aLefty1, primary screen, biochemical, small-molecule microarray, 635/667 nm fluorescence (AID 1153); settings: higher = more signal;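 also: score merges spot fluorescence with signal-to-noise ratio from the scanned slide images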
[13] = PSAC antagonists in infected red cells, primary screen, cell-based, P. falciparum Indochina, OD700, 1 h (AID 1154); settings: P. falciparum Indochina infected RBC osmotic lysis, higher = more signal, called active from +8 up or from −8 down
[14] = PSAC antagonists in infected red cells, primary screen, cell-based, P. falciparum Indochina, OD700, 2 h (AID 1155);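 also: lysis reports solute entry through the parasite surface anion channel PSAC; channel blockers reduce lysis of infected cells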; settings: P. falciparum Indochina infected erythrocytes, osmotic lysis OD700; higher = more signal, called active from +8 up or from −8 down
[15] = osmotic lysis modulators in infected erythrocytes, primary screen, PSAC antagonist project, cell-based, P. falciparum Indochina, OD700, 3 h (AID 1156); settings: higher = more signal, called active from +8 up or from −8 down
[16] = PSAC antagonists in infected red cells, primary screen, cell-based, P. falciparum Indochina, OD700, 18 h (AID 1157); settings: P. falciparum Indochina infected erythrocytes, osmotic lysis OD700, 18 h; higher = more signal, called active from +8 up or from −8 down
[17] = modulators of S6 phosphorylation in cells, primary screen, cell-based, A549, cytoblot, luminescence, serum-stimulated (AID 1158); settings: A549 phospho-S6 cytoblot, 5 h, higher = more signal;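 also: serum-stimulated A549 lung adenocarcinoma cells; signal is phosphorylated S6 detected by cytoblot immunostaining with HRP secondary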
[18] = target: NADPH oxidase 2 (Homo sapiens) (UniProt P04839); test: NOX2-dependent H2O2 signal modulators, primary screen, NOX inhibitor project, cell-based, HEK293-NOX2, PMA-stimulated, Amplex Red fluorescence (AID 1159); settings: 45 min, higher = more signal, called active from +8 up or from −8 down; also: test concentration not given here
[19] = target: NADPH oxidase 4 (Homo sapiens) (UniProt Q9NPH5); test: NOX4-dependent H2O2 signal modulators, primary screen, NOX inhibitor project, cell-based, HEK293-NOX4, tetracycline-induced, Amplex Red fluorescence (AID 1160); settings: 45 min, higher = more signal, called active from +8 up or from −8 down
[20] = target: NADPH oxidase 5 (Homo sapiens) (UniProt Q96PH1); test: NOX5-dependent H2O2 signal modulators, primary screen, NOX inhibitor project, cell-based, HEK293-NOX5, Amplex Red fluorescence (AID 1161); settings: HEK293-NOX5, ionomycin, 45 min, higher = more signal
Sequence of NADPH oxidase 5 (Homo sapiens) (Q96PH1 whole entry, looked up): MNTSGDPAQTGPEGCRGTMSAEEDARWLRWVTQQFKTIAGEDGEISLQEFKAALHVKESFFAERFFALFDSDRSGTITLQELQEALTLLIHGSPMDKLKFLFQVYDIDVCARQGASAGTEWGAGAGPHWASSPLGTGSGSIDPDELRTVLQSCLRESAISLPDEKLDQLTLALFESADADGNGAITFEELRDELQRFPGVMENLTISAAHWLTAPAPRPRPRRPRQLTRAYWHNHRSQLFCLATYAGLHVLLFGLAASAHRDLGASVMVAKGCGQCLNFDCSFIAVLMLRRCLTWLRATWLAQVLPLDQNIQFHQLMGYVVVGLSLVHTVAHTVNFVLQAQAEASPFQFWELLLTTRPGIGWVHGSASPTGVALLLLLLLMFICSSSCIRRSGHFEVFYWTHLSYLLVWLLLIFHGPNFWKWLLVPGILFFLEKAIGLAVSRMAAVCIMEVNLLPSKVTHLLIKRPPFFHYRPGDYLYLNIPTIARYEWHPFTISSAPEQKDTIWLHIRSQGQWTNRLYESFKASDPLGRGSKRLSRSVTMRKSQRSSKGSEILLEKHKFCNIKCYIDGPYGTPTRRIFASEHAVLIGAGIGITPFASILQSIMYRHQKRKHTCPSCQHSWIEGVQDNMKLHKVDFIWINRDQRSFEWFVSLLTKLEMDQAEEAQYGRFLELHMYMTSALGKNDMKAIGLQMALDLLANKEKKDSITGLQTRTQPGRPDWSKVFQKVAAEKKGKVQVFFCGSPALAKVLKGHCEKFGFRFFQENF

Sequence of NADPH oxidase 2 (Homo sapiens) (P04839 whole entry, looked up): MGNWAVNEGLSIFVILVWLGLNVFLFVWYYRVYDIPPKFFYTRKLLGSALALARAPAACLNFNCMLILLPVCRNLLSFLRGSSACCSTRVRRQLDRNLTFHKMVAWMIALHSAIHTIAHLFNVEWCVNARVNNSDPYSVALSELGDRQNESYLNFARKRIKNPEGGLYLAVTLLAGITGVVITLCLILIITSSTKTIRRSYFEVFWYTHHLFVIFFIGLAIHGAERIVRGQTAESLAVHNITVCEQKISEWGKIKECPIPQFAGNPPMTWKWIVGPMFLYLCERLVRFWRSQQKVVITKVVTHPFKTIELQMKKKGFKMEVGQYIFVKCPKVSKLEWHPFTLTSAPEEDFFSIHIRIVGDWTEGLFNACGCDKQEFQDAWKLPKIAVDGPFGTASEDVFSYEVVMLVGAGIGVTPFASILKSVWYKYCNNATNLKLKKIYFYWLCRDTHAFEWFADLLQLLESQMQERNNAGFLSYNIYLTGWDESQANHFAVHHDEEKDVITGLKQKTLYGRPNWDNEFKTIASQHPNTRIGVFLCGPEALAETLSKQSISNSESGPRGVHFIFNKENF
Sequence of Torsin-1A (Homo sapiens) (O14656 whole entry, looked up): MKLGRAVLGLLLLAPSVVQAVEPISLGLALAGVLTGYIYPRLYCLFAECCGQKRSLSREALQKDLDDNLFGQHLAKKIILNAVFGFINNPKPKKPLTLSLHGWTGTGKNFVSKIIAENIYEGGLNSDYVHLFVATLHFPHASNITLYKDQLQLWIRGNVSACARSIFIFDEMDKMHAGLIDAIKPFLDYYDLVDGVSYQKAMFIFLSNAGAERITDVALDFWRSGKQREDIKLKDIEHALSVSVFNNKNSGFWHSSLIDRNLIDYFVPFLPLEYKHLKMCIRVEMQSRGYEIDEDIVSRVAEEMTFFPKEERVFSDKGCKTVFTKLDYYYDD
Sequence of NADPH oxidase 4 (Homo sapiens) (Q9NPH5 whole entry, looked up): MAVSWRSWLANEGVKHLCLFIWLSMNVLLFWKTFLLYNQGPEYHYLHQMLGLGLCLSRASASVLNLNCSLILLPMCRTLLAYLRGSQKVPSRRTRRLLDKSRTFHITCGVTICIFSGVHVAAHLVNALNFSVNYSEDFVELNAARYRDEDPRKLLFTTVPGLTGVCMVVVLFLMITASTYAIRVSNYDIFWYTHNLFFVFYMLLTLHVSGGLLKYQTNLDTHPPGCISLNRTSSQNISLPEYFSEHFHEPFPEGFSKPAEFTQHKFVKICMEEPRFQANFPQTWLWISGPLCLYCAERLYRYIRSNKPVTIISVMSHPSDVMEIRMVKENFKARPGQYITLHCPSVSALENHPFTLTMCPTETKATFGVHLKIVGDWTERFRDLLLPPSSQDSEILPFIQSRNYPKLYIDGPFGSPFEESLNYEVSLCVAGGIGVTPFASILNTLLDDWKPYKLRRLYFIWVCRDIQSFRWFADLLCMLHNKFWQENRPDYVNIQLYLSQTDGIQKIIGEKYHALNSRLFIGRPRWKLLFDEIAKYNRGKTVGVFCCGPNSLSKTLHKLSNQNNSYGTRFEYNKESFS
Sequence of Streptavidin (Streptomyces avidinii) (P22629 whole entry, looked up): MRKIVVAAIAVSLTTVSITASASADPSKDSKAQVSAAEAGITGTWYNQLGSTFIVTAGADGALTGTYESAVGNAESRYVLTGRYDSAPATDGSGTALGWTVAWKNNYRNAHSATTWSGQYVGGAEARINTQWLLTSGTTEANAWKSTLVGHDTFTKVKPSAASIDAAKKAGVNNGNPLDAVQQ

SMILES	composite z-score [1]	z-score [2]	z-score [3]	z-score [4]	z-score [5]	composite z-score [6]	composite z-score [7]	composite z-score (Torsin-1A (Homo sapiens) [8])	composite z-score (Torsin-1A (Homo sapiens) [9])	composite z-score [10]	z-score [11]	composite z-score [12]	z-score [13]	z-score [14]	z-score [15]	z-score [16]	z-score [17]	z-score [18]	z-score [19]	z-score [20]
CO[C@H]1O[C@H](CO)[C@@H](OC(=O)Nc2ccc3c(c2)OCO3)[C@H](OC(=O)Nc2ccccc2-c2ccccc2)[C@H]1OC(=O)Nc1ccccc1-c1ccccc1	1.07	-5.61 (inactive)	-0.378 (inactive)	1.5 (inactive)	-1.05 (inactive)	0.2	0.196	0.384	1.55	0.333	-0.133 (inactive)	-0.0536	2.14 (inactive)	0.825 (inactive)	-0.124 (inactive)	1.21 (inactive)	-0.311	-4.55 (inactive)	-0.707 (inactive)	-0.848
CCOC(=O)C[C@H]1[C@H](OC(=O)c2ccccc2-c2ccccc2)[C@@H](NC(=O)c2ccc3ccccc3c2)c2cc(OCCCO)ccc2N1C(=O)Cc1ccc(OC)cc1	0.23	0.0138 (inactive)	0.619 (inactive)	3.37 (inactive)	0.654 (inactive)	-0.0096	-0.128	0.0216	0.768	-0.314	-0.878 (inactive)	-0.241	4.15 (inactive)	0.403 (inactive)	-0.681 (inactive)	0.281 (inactive)	0.12	0.0357 (inactive)	1.02 (inactive)	1.01
C=C(C)[C@@H]1CC=C(C(O)C2C=CC3C(=O)N(c4ccccc4)C(=O)C3N2Nc2ccc([N+](=O)[O-])cc2)CC1 (stereo not given in full)	0.331	-1.14 (inactive)	-1.4 (inactive)	-0.527 (inactive)	-0.605 (inactive)	1.5	0.19	0.875	0.685	1.11	-1.58 (inactive)	0.37	5.76 (inactive)	1.9 (inactive)	1.34 (inactive)	1.79 (inactive)	-0.456	-0.962 (inactive)	-2.07 (inactive)	-2.96
CCOC(=O)C[C@H]1[C@H](OC(=O)Cc2ccc3c(c2)OCO3)[C@@H](NC(=O)Cc2ccc(OC)cc2)c2cc(OCCCO)ccc2N1C(=O)Cc1ccc(OC)cc1	-0.31	-0.972 (inactive)	-0.805 (inactive)	1.52 (inactive)	-0.0811 (inactive)	0.699	-0.154	0.142	0.209	0.106	1.91 (inactive)	-0.15	10.7 (active)	0.647 (inactive)	-1.02 (inactive)	-0.395 (inactive)	1.68	-0.988 (inactive)	0.754 (inactive)	0.404
COc1ccc([Si](C)(C)[C@@H]2[C@@H](CC(=O)N3Cc4ccccc4C[C@H]3CO)O[C@]3(C(=O)N(Cc4cccc(N5CCOC5=O)c4)c4ccccc43)[C@H]2C)cc1	0.244	-4.12 (inactive)	0.291 (inactive)	-0.491 (inactive)	-0.318 (inactive)	-0.281	-0.0581	0.846	0.737	2.11	-0.207 (inactive)	0.647	5.29 (inactive)	1.06 (inactive)	0.599 (inactive)	0.548 (inactive)	0.114	-2.65 (inactive)	1.1 (inactive)	-1.02
COCCCNC(=O)[C@@]1(CCC(=O)OC(C)(C)C)COC(c2ccc(OCCCO)cc2)=N1	0.23	-1.7 (inactive)	-0.126 (inactive)	0.195 (inactive)	0.706 (inactive)	0.905	0.204	0.589	1.4	-0.98	0.42 (inactive)	0.205	23.6 (active)	4.91 (inactive)	0.873 (inactive)	0.766 (inactive)	-0.169	-2.51 (inactive)	0.195 (inactive)	-0.0784
COc1ccc(C(O)C2C=CC3C(=O)N(c4ccccc4)C(=O)C3N2Nc2ccc(C#N)cc2)cc1OCc1ccccc1 (stereo not given)	0.512	0.0667 (inactive)	-0.753 (inactive)	1.39 (inactive)	0.338 (inactive)	1.65	0.274	0.056	1.12	-0.189	-1.37 (inactive)	0.482	9.41 (active)	2.2 (inactive)	0.918 (inactive)	1.27 (inactive)	-0.98	-1.69 (inactive)	-2.41 (inactive)	-2.45
C=CCC(OC(C)=O)[C@@H]1[C@@H](N(Cc2cccc3ccccc23)C(=O)Cc2ccc(OC)cc2)c2cc(OCCCO)ccc2N1C(=O)Cc1ccc2ccccc2c1 (stereo not given in full)	-0.0841	-1.91 (inactive)	0.255 (inactive)	-0.854 (inactive)	1.38 (inactive)	0.175	-0.181	-0.254	-0.41	0.0227	-0.504 (inactive)	0.285	2.18 (inactive)	0.0026 (inactive)	1.42 (inactive)	-0.0843 (inactive)	0.909	-2.23 (inactive)	-0.887 (inactive)	-1.91
Cc1ccc(C(C)CC(O)C2C=CC3C(=O)N(C)C(=O)C3N2Nc2ccccc2)o1 (stereo not given)	0.342	-0.206 (inactive)	-0.368 (inactive)	0.25 (inactive)	0.471 (inactive)	0.0989	0.0588	0.371	-0.139	1.08	-2.23 (inactive)	0.356	2.46 (inactive)	0.962 (inactive)	0.684 (inactive)	1.17 (inactive)	-1.4	-1.73 (inactive)	-4.75 (inactive)	-3.53
C=C(CCCC)/C(=C/C[C@H](OC(=O)c1ccncc1)c1ccccc1OCCO)c1cc(C(=O)OC)ccc1OC	-0.0692	-1.78 (inactive)	-0.402 (inactive)	11.4 (active)	0.179 (inactive)	0.396	0.0391	0.0152	0.369	1.43	0.0839 (inactive)	0.165	23.6 (active)	6.35 (inactive)	3.84 (inactive)	1.44 (inactive)	-0.166	0.559 (inactive)	-0.48 (inactive)	-1.67
O=C(NC1CC1)[C@@H]1c2ccccc2C(=O)N(Cc2cc(C(F)(F)F)cc(C(F)(F)F)c2)[C@H]1c1ccc(CO)cc1	-0.0738	-4.67 (inactive)	0.0176 (inactive)	1.14 (inactive)	-1.05 (inactive)	0.0581	-0.248	-0.73	-0.727	0.658	-0.0602 (inactive)	-0.308	2.63 (inactive)	0.26 (inactive)	1.12 (inactive)	-0.558 (inactive)	2.41	-0.397 (inactive)	-1.17 (inactive)	-2.23
COC(=O)[C@]1(Cc2ccccc2)N=C(c2ccc(OCCCO)cc2)O[C@@H]1c1ccccc1CN=[N+]=[N-]	0.239	-5.39 (inactive)	-1.19 (inactive)	2.31 (inactive)	-1.5 (inactive)	-0.304	0.233	-0.133	0.104	0.895	-1.03 (inactive)	0.25	27.2 (active)	24.7 (active)	0.765 (inactive)	4.7 (inactive)	0.614	-4.51 (inactive)	-1.36 (inactive)	-2.36
C=CCC(OC(C)=O)[C@@H]1[C@@H](N(Cc2cccc3ccccc23)C(=O)Cc2ccc(OC)cc2)c2cc(OCCCO)ccc2N1C(=O)c1ccc2ccccc2c1 (stereo not given in full)	-0.186	-3.04 (inactive)	-0.719 (inactive)	0.0458 (inactive)	-0.383 (inactive)	0.172	-0.152	0.794	-0.118	0.239	0.808 (inactive)	0.147	0.79 (inactive)	-0.443 (inactive)	-0.214 (inactive)	-0.691 (inactive)	1.2	-2.11 (inactive)	-1.24 (inactive)	-0.827
COc1ccc([Si](C)(C)[C@@H]2[C@@H](CC(=O)N(CCO)Cc3ccccc3)O[C@]3(C(=O)N(Cc4ccc(I)cc4)c4ccccc43)[C@H]2C)cc1	0.29	-4.48 (inactive)	-0.129 (inactive)	-0.505 (inactive)	-0.905 (inactive)	0.349	1.22	0.402	0.603	2.01	0.452 (inactive)	1.03	5.81 (inactive)	1.02 (inactive)	0.408 (inactive)	0.794 (inactive)	0.421	0.454 (inactive)	1.6 (inactive)	1.55
CO[C@H]1O[C@H](CO)[C@@H](OC(=O)Nc2ccccc2)[C@H](OC(=O)Nc2ccccc2)[C@H]1OC(=O)Nc1ccccc1	0.664	-4.39 (inactive)	-1.41 (inactive)	1.04 (inactive)	-2.64 (inactive)	0.0545	0.0343	-0.196	1.07	0.78	0.492 (inactive)	0.264	4.11 (inactive)	1.04 (inactive)	0.406 (inactive)	0.912 (inactive)	0.22	-7.66 (inactive)	-1.15 (inactive)	-2.32
Cc1ccccc1C(O)C1C=CC2C(=O)N(c3ccccc3)C(=O)C2N1Nc1ccccc1 (stereo not given)	0.719	-0.383 (inactive)	-1.18 (inactive)	0.0501 (inactive)	0.0163 (inactive)	1.65	0.182	-0.241	0.191	0.442	-0.29 (inactive)	0.271	20.1 (active)	3.73 (inactive)	0.214 (inactive)	1.59 (inactive)	-0.495	-1.85 (inactive)	-2.96 (inactive)	-2.44
O=C(NC1CC1)[C@@H]1c2ccccc2C(=O)N(CC23CC4CC(CC(C4)C2)C3)[C@H]1c1ccc(CO)cc1	0.659	-1.29 (inactive)	-0.88 (inactive)	0.0026 (inactive)	-0.049 (inactive)	0.189	0.0697	0.197	0.833	1.88	0.268 (inactive)	0.284	1.56 (inactive)	0.464 (inactive)	1.48 (inactive)	0.181 (inactive)	0.268	0.507 (inactive)	0.157 (inactive)	0.412
